The record followed here is PubChem BioAssay AID889 (National Center for Advancing Translational Sciences (NCATS), 2007).

Among all 75,000 compounds or so, about 15 (0.02%) were called active. About 3% were inconclusive and are not listed. Only a selection was taken, and actives are over-represented in it overall. A number with no mark means an inactive call. Calls follow the shape of the dose curve; as a rule, active = well fitted inhibition curve with a large enough effect in the main read-out, with a control signal flat (not every such curve was filed as active); inconclusive = small, poorly fitted or top-dose-only effect, or a change in a side signal; inactive = flat fitted curve, though single readings scatter.

The target in this assay is Caspase-7 (Homo sapiens) (UniProt P55210). Kind of assay: qHTS Assay for Allosteric/Competitive Inhibitors of Caspase-7. Also: % of control where 0% means no effect. The conditions noted are these: recombinant caspase-7, Ac-DEVD-AFC fluorescence rate; series mostly up to 57.5 µM; activity change, negative = inhibition: at the top concentration. The text has this: NIH Molecular Libraries Screening Centers Network [MLSCN]
Chain of Caspase-7 (Homo sapiens) (P55210 24-198 limits assumed): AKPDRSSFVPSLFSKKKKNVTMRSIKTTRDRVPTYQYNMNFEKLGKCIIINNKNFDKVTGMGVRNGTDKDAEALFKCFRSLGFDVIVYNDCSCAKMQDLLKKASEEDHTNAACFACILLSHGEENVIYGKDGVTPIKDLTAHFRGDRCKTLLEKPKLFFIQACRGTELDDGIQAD
Chain of Caspase-7 (Homo sapiens) (P55210 207-303 limits assumed): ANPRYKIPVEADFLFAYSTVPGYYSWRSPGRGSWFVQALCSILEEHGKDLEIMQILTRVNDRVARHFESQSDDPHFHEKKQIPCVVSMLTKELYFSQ
NIH Chemical Genomics Center [NCGC]
PI Name: Dr. James Wells,
Dr. Enrique Perez-Paya, Dr.Janice Williams, Dr. Dennis Wolan, a person
The caspases (Cysteine Aspartyl Protease) comprise a related family of 14 dimeric proteases that are critical mediators of apoptosis (programmed cell death) and inflammation. The caspases represent an important class of drug targets for stroke, ischemia, cancer and inflammatory diseases. […] One goal of this project was to identify compounds that act as allosteric inhibitors via stabilizing the procaspase form of the enzyme. Previous work in Well's laboratory has shown that such allosteric inhibitors can be identified and these act by binding at the dimer interface of enzyme (Hardy, Lam et al., 2004).
The biochemical assay was configured using purified caspase 7 at a high enzyme concentration to promote formation of the homodimers and thus facilitate the identification of allosteric inhibitors. The overall goal was to identify reversible inhibitors with better drug-like properties than the currently available set of aspartyl-containing peptidomimetics that covalently bind the active site. Caspase 7 was assayed using the profluorescent substrate Ac-DEVD-AFC. After initiation of the assay with substrate the plates were rapidly read using an automated robotic system (Kalypsys, Inc.) to maintain consistent timing. A kinetic mode of detection was used where the initial rate was collected (estimated final product formation was ~10%). Compounds were screened as a concentration-titration series that ranged from 57 uM to 0.7 nM. Below is the protocol used for caspase 7.
NCGC Assay Protocol Summary:
Caspase 7 was prepared in buffer (50 mM HEPES pH 7.5, 50 mM KCl, 200 mM NaCl, 10 mM DTT, 0.1% CHAPS) at a concentration of 66.6 nM and 3 uL was dispensed to all wells using black solid Kalypsys 1536-well plates. 20 nL of DMSO containing compounds was added using a pin-tool (Kalypsys Inc.) to columns 5-48. Then 20 nL of DMSO solution from a control plate was added to columns 1-4. Controls were: Column 1, 16 point titration with each concentration in duplicate (1:1 dilutions in DMSO; final starting concentration was 57 uM) of the caspase 7 inhibitor Ac-DEVD-CHO (Alexis Biochemicals); Column 2, a 16 point titration with each concentration in duplicate of the free AFC fluorophore prepared in DMSO (Alexis Biochemicals), final starting was 40 uM; Column 3 neutral (DMSO only) control; Column 4: DMSO alone, to serve as a negative control (no substrate was added). Then 1 uL of 20 uM the substrate Ac-DEVD-AFC (Alexis Biochemicals) prepared in the same buffer was dispensed to all wells except columns 2 and 4 and the plates were immediately transferred (< 1 min) to the Viewlux. The plates were then exposed using 405 nm excitation/520 nm emission filters for 4 sec and read at 20 sec intervals for 3 min. Final enzyme concentration was 50 nM and the final substrate concentration was 5 uM.
Concentration-response curves were fitted to the data calculated from slope of the linear regression of fluorescent intensity versus time (the rate). The concentration-effect curves were then classified based on curve quality (r2), response magnitude and degree of measured activity. […] Inconclusive compounds had appreciable concentration-dependent effects on both the measured rate and the interpolated basal fluorescence intensity at the start of the reaction but where the basal fluorescent intensity was marginal (e.g. < 10-fold). Inconclusive compounds also encompass highly fluorescent compounds (>100-fold increases in fluorescent intensities values relative to controls) where artificial concentration-dependent decreases in the rate occurred at high compound concentrations due to fluorescent interferences.
Keywords: Caspase 7, proteases, profluorescent, MLSMR, MLSCN, NIH Roadmap, qHTS, NCGC
As to `COc1ccc(S(=O)(=O)N(C)CC(=O)Nc2ccc3c(c2)OCCO3)cc1OC`, the “activity change, negative = inhibition” value is -0.767%.
Next, `COc1cc(=O)[nH]c(=O)n1C(=O)Cc1ccccc1`: -0.165%.
The result for `COc1ccc(OC)c2[nH]c(=O)c(CCNC(=O)C(C)(C)C)cc12` reads -0.648%; that for `CC(=O)c1c(C)n(-c2ccc(N(C)C)cc2)c2ccc(OCC(N)=O)cc12`, 0.0847%.
As to `CCC(CC)C(=O)Nc1cc(C(=O)OC)cc(C(=O)OC)c1`, the “activity change, negative = inhibition” value was 0.195%.
Next, `CC(=O)OCC(=O)C1CCC2C3CCC4=CC(=O)CC[C@@]4(C)C3CC[C@]12C` (some centres not stated): -2.96%.
Next, `O=C(CSc1nc2ccccc2o1)N1CCN(c2ccccc2)CC1`: -0.235%; `Cn1c(=O)cc(SCC(=O)N2CCN(C(=O)c3ccco3)CC2)c2ccccc21`: 0.0908%; `O=C(COc1ncnc2ccccc12)NC(=O)NCc1ccccc1`: -0.802%.
The result for `FC(F)(F)c1ccc(CN2C[C@@H]3C(c4ccccc4)C4(c5ccccc5)CC3(C4)[C@H]2c2ccccc2)cc1` (some centres not stated) reads -0.934%.
Take `C[C@H]1CC[C@H](C(=O)O)N[C@@H]1c1ccc(C#Cc2ccccc2)cc1`: the activity change, negative = inhibition is 1.78% [at 11.5 µM].
As for `C=CC(=O)c1ccc2ccccc2c1`, the “activity change, negative = inhibition” value is -1.45%.
Next, `O=C(Nc1nsc(-c2ccccc2)n1)c1ccncc1`: 0.285%; `Oc1ccc(O)c2c(O)cccc12`: -27.9%.
The result for `COc1ccccc1C(=O)C(O)c1ccccc1OC` (configuration not stated) reads -0.715%.
The result for `CCOC(=O)N1CCN(C(=O)CNC(=O)Cc2ccc(Cl)cc2)CC1` reads -4.36%; that for `CC(=O)N(CN1C(=O)C2CC=CCC2C1=O)c1cccc(Cl)c1` (configuration not stated), -16.2%.
With `c1ccc2cc3[nH]c(CN4CCCCC4)nc3cc2c1`, the “activity change, negative = inhibition” value is 0.392%.
The result for `COc1c2c(cc3occ(-c4ccc5c(c4)OCO5)c(=O)c13)OC(C)(C)C=C2` reads -5.41%; that for `O=C(Oc1cc(OC(=O)c2ccccc2)c2c(c1)OC(c1ccc(OC(=O)c3ccccc3)c(OC(=O)c3ccccc3)c1)[C@@H](OC(=O)c1ccccc1)C2)c1ccccc1` (some centres not stated), 1.49%.
Next, `Cc1cccc(-c2cc(=O)c3cc(C)ccc3o2)c1`: -5.03%; `CCOc1cc(S(=O)(=O)NC2CC(C)(C)NC(C)(C)C2)ccc1F`: -0.319%.
The result for `COC(=O)c1ccc(C23CC4(C2)[C@H](CN(Cc2cccnc2)[C@@H]4c2ccccc2)C3c2ccc(Cl)nc2)cc1` (some centres not stated) reads -1.86%; that for `COC(=O)[C@@H]1C[C@@]2(O)[C@H](O)[C@H](O)[C@H](O)C[C@H]2N1CC1CCCCC1`, -0.73%.
Regarding `Cn1c(Cc2csc(N)n2)nnc1SC/C=C/c1ccccc1`, the “activity change, negative = inhibition” value is -17.5%.
The result for `O=C(NCc1ccco1)c1cc(-c2cccnc2)nc2ccc(Cl)cc12` reads -1.35%.
The result for `C=C(C)C1CC=C(CO)CC1` (configuration not stated) reads 2.74%; that for `COc1cccc(N2CCN(C(=O)C3CCCN(S(=O)(=O)c4cnc[nH]4)C3)CC2)c1` (configuration not stated), 1.11%.
Next, `Cc1nn2c3cc(N4CCOCC4)ccc3nc2c2ccccc12`: 0.94%; `CC(C)(C)c1ccc(NC(=O)NCc2ccco2)cc1`: -2.01%.
Consider `CC(C)C(=O)N1CCN(CCN=CC2=C(O)CC(c3ccco3)CC2=O)CC1` (configuration not stated), for which the “activity change, negative = inhibition” value is -3.14%.
Next, `CC1CC[C@@]23CCC4(C)[C@@]5(C)CCC6C(C)(C)C(O)CC[C@@]6(C)C5C=C[C@@]4(OC2=O)C3C1C` (some centres not stated): 2.11%.
Regarding `CNc1ncnc2ccc(-c3cccc(NS(C)(=O)=O)c3)cc12`, the “activity change, negative = inhibition” value is 1.83%.
The result for `COC(=O)[C@@H]1C[C@H]2CC[C@H](O)C[C@H]2N1Cc1ccc(N2CCN(C)CC2)cc1` reads -1.78%.
Next, `COc1c(C(C)C)oc2cc3oc(=O)ccc3cc12`: -1.38%.
Next, `O=C(O)CC(C(=O)O)C(CC(=O)O)C(=O)O` (configuration not stated): 0.506%; `O=C(O)c1ccc(Cl)c(S(=O)(=O)Nc2ccccc2Cl)c1`: -0.369%.
With `O=C(c1cccnc1NCc1ccccc1)N1CCOCC1`, the “activity change, negative = inhibition” value is -1.76%.
The result for `COc1ccc(-c2nc3cnc(OC)nc3n(Cc3ccc(F)cc3)c2=O)cc1` reads -10.3%; that for `COc1ccc(N2C(=O)CN=C2Nc2cccc(C)c2C)cc1OC`, -9.88%; that for `Cc1ccc(CNC(=O)C2CCCN(S(C)(=O)=O)C2)cc1` (configuration not stated), -4.02%.
For the compound `CCc1ccc(CCC(=O)Nc2ccc(S(N)(=O)=O)cc2)o1`, the “activity change, negative = inhibition” value is 0.82%.
`CCC(C)(C)n1nnnc1C(c1cccs1)N1CCN(Cc2ccccc2)CC1` (configuration not stated): the “activity change, negative = inhibition” value was -8.5%.
Next, `COC1[C@H](OC(N)=O)C(O)[C@H](Oc2ccc3c(O)c(NC(=O)c4ccc(O)c(CC=C(C)C)c4)c(=O)oc3c2C)OC1(C)C` (some centres not stated): -0.537%; `CN(C)/C=N/c1cc(=O)n(C)c(=O)n1CC1CC1`: -0.251%; `O=C1CCCC(O)=C1C=NCCc1ccccc1`: 1.03%.
Next, `Cc1cc(NC(=O)CCC(=O)N(c2cccc(F)c2)C(C(=O)NC2CCCC2)c2ccncc2)no1` (configuration not stated): 0.523%.
The result for `CCCCOC(=O)CNc1nnc(SCC(=O)OCC)[nH]c1=O` reads 0.456%; that for `CN1CCCC1CCO[C@@](C)(c1ccccc1)c1ccc(Cl)cc1` (some centres not stated), -1.39%; that for `CN1CC(=O)N=C1N`, 2.7%.
As to `COC1C[C@@H](O[C@@H]2C(C)C(=O)OC(C)C(C)C(O)C(C)C(=O)[C@@]3(CO3)CC(C)C(OC3OC(C)CC(N(C)C)C3O)C2C)OC(C)[C@@H]1O` (some centres not stated), the “activity change, negative = inhibition” value is 2.56%.
As to `O=C(C1=C(O)C(=O)N(Cc2ccccc2)C1c1cccnc1)c1ccco1` (configuration not stated), the “activity change, negative = inhibition” value was -0.988%.
